# Experimental data: PubChem BioAssay (EPA / NIEHS)
# Results filed as inconclusive are left out. The source made the active and inactive calls. Rule for the calls, unless noted: active = hit-call score of the fitted dose curve at least 0.9, where 1 is the maximum; inactive = score below 0.9.
# How the values were obtained:
# [1] = target: human Thyroid Receptor alpha (THRa1), THRA (gene 7067) (UniProt P10827); assay: ATG_THRa1_TRANS: Attagene TRANS-FACTORIAL HepG2 Assay for human Thyroid Receptor alpha (THRa1) (AID 2283014; active = hit-call score of the fitted dose curve at least 0.9, where 1 is the maximum)
# human Thyroid Receptor alpha (THRa1), THRA (gene 7067), sequence (P10827 whole entry, looked up, the tested form may be a part): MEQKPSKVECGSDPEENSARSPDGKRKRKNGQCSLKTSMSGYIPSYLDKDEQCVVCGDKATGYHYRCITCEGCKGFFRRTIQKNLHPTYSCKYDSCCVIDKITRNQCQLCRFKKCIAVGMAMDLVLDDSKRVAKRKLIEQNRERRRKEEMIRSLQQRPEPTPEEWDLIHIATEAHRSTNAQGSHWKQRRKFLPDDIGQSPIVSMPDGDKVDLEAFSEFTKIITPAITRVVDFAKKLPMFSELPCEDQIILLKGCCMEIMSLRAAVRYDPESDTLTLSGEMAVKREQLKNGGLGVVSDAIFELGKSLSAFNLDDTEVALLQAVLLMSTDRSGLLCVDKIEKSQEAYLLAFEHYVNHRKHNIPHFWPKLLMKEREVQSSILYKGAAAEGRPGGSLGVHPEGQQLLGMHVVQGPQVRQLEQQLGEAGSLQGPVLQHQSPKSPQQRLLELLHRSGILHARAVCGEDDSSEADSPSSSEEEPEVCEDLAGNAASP
# How it was run: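 First, HepG2 cells receive multiple GAL4-UAS reporter units and the chimeric receptor. They are then dosed for 24 h, after which RNA is reverse-transcribed, amplified, labelled, HpaI-cut and sized by capillary electrophoresis; gain relative to DMSO is scored.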
# [2] = target: human Vitamin D Receptor (VDR), VDR (gene 7421) (UniProt P11473); assay: ATG_VDR_TRANS: Attagene TRANS-FACTORIAL HepG2 Assay for human Vitamin D Receptor (VDR) (AID 2283022; active = hit-call score of the fitted dose curve at least 0.9, where 1 is the maximum)
# human Vitamin D Receptor (VDR), VDR (gene 7421), sequence (P11473 whole entry, looked up, the tested form may be a part): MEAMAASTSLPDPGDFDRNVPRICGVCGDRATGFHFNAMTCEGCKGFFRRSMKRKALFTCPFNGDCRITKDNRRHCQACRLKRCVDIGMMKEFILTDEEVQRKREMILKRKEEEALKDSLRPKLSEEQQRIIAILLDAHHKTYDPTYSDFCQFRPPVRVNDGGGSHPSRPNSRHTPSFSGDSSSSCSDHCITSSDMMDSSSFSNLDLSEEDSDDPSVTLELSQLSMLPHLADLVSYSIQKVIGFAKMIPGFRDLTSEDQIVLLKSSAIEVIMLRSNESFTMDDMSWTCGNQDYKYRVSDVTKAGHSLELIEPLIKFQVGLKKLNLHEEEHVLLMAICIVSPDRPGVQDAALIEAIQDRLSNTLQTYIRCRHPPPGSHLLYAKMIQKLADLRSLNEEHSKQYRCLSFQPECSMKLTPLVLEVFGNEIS
# How it was run: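 Fluorescence of labelled reporter cDNA fragments, resolved by capillary electrophoresis, gives mRNA induction after 24 h treatment of HepG2 cells carrying transfected Gal4-fusion reporter units. Activity is fitted in the positive direction with DMSO as baseline.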
# [3] = read-out: E-selectin (Homo sapiens) (UniProt P16581); assay: BSK_3C_Eselectin: BioMAP Diversity Plus: 3C Assay for Eselectin Biomarker Activity (AID 2283015); settings: primary human endothelial cells (HUVEC); actives raise or lower the signal;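 for outcome: cell surface E-selectin protein quantified by ELISA 24 h after dosing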
# How it was run: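 Human vascular endothelium from umbilical vein is exposed to test chemicals for 24 h. E-selectin levels are read by ELISA and compared with DMSO controls.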
# [4] = read-out: Interleukin-1 alpha (IL1a), IL1A (gene 3552); assay: BSK_BE3C_IL1a: BioMAP Diversity Plus: BE3C Assay for Interleukin-1 alpha (IL1a) Biomarker Activity (AID 2283016); settings: primary human bronchial epithelial cells; actives raise or lower the signal
# How it was run: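 BE3C primary human bronchial epithelium; cpd 24 h; IL-1a by ELISA; bidirectional fit vs DMSO; parallel SRB (0.1% SRB, 10% TCA fix, 560 nm) for cytotoxicity.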
# [5] = read-out: Monocyte Chemoattractant Protein-1 (MCP1), CCL2 (gene 6347); assay: BSK_3C_MCP1: BioMAP Diversity Plus: 3C Assay for Monocyte Chemoattractant Protein-1 (MCP1) Biomarker Activity (AID 2283017); settings: primary human endothelial cells (HUVEC); actives raise or lower the signal
# How it was run: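 Endothelial cells from human umbilical vein are dosed with chemical, cultured 24 h, then assayed for MCP-1 by ELISA; both increases and decreases are modelled against DMSO controls.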
# [6] = read-out: Monocyte Chemoattractant Protein-1 (MCP1), CCL2 (gene 6347); assay: BSK_4H_MCP1: BioMAP Diversity Plus: 4H Assay for Monocyte Chemoattractant Protein-1 (MCP1) Biomarker Activity (AID 2283018); settings: primary human endothelial cells (HUVEC); actives raise or lower the signal
# How it was run: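 ELISA read-out of MCP-1 from human vascular endothelial primary cells taken at 24 hours after compound exposure. Activity was fitted in both directions relative to DMSO, which served as negative control.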
# [7] = read-out: Human Leukocyte Antigen - DR isotype (HLADR), HLA-DRA (gene 3122); assay: BSK_3C_HLADR: BioMAP Diversity Plus: 3C Assay for Human Leukocyte Antigen - DR isotype (HLADR) Biomarker Activity (AID 2283019); settings: primary human endothelial cells (HUVEC); actives raise or lower the signal;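 for outcome: ELISA of cell-surface HLA-DR on HUVEC 24 h after dosing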
# How it was run: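 Endothelial cells from human umbilical vein are treated with test chemical; after 24 h, HLA-DR levels are measured by ELISA. Data are fitted in both directions using DMSO as the baseline.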
# [8] = read-out: Interleukin-8 (IL8), CXCL8 (gene 3576); assay: BSK_3C_IL8: BioMAP Diversity Plus: 3C Assay for Interleukin-8 (IL8) Biomarker Activity (AID 2283020); settings: primary human endothelial cells (HUVEC); actives raise or lower the signal
# How it was run: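 ELISA read-out of IL-8 from human umbilical vein endothelium, measured 24 h after chemical dosing. Activity is expressed relative to DMSO negative control, with both increases and decreases fitted.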
# [9] = read-out: Monokine induced gamma interferon (MIG), CXCL9 (gene 4283); assay: BSK_3C_MIG: BioMAP Diversity Plus: 3C Assay for Monokine induced gamma interferon (MIG) Biomarker Activity (AID 2283021); settings: primary human endothelial cells (HUVEC); actives raise or lower the signal
# How it was run: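 Read-out is ELISA detection of MIG on human umbilical vein endothelial cells, taken 24 h after dosing. Gain or loss of signal was scored relative to DMSO controls using bidirectional curve fitting.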
# [10] = BSK_3C_SRB: Viability Assessment in the BioMAP Diversity Plus: 3C Assay (AID 2283023); settings: primary human endothelial cells (HUVEC);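 note: fitted both ways against DMSO so a hit may be signal rise or drop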
# How it was run: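 Cells were dosed with chemical, cultured 24 h, fixed with 10% TCA, stained with 0.1% SRB and read at 560 nm. Human umbilical vein endothelium was used; DMSO served as negative control and baseline.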
# [11] = read-out: Matrix Metallopeptidase 1 (MMP1), MMP1 (gene 4312); assay: BSK_BE3C_MMP1: BioMAP Diversity Plus: BE3C Assay for Matrix Metallopeptidase 1 (MMP1) Biomarker Activity (AID 2283024); settings: primary human bronchial epithelial cells; actives raise or lower the signal
# How it was run: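 Human bronchial epithelial cells (BE3C system) exposed to compound for 24 h; MMP1 then quantified by ELISA. Activity was fitted in both directions relative to DMSO.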
# [12] = BSK_3C_Vis: BioMAP Diversity Plus: 3C Assay for Morphology Visualization (AID 2283025); settings: primary human endothelial cells (HUVEC);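 note: fitted both ways so gain or loss versus DMSO counts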;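 for AC50: light microscopy image of cell morphology used as background control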
# How it was run: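 Chemicals were added to primary human umbilical vein endothelium, cells were incubated 24 h, and morphology was then visualized by light microscopy. Gain or loss of signal was fitted bidirectionally relative to DMSO.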
# [13] = read-out: Pselectin, SELP (gene 6403); assay: BSK_4H_Pselectin: BioMAP Diversity Plus: 4H Assay for Pselectin Biomarker Activity (AID 2283026); settings: primary human endothelial cells (HUVEC); actives raise or lower the signal
# How it was run: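 ELISA read-out of P-selectin on human umbilical vein endothelium after 24 h of dosing. Values derive from bidirectional fitting relative to DMSO. Parallel SRB protein staining flagged overt cytotoxicity.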
# [14] = BSK_4H_SRB: Viability Assessment in the BioMAP Diversity Plus: 4H Assay (AID 2283027); settings: primary human endothelial cells (HUVEC);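 note: cells exposed to compound for 24 h before staining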;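 for AC50: curves fitted both ways versus DMSO so AC50 may be loss or gain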
# How it was run: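 Human umbilical vein endothelial cells, 24 h after chemical dosing; total protein measured by 0.1% sulforhodamine B staining after 10% TCA fixation, read at 560 nm. Bidirectional fitting against DMSO.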
# [15] = BSK_BE3C_SRB: Viability Assessment in the BioMAP Diversity Plus: BE3C Assay (AID 2283028); settings: primary human bronchial epithelial cells
# How it was run: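 Overt cytotoxicity was assessed as total protein in confluent human primary bronchial epithelial cultures 24 h after chemical addition, using 0.1% sulforhodamine B staining read at 560 nm.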
# [16] = read-out: Thrombomodulin, THBD (gene 7056); assay: BSK_3C_Thrombomodulin: BioMAP Diversity Plus: 3C Assay for Thrombomodulin Biomarker Activity (AID 2283029); settings: primary human endothelial cells (HUVEC); actives raise or lower the signal
# How it was run: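 Read-out is ELISA of thrombomodulin on human umbilical vein endothelium 24 h after chemical dosing. Gain or loss of signal is scored relative to DMSO. Overt cytotoxicity is checked in parallel cultures by sulforhodamine B staining.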
# [17] = read-out: Urokinase-type plasminogen activator receptor (uPAR), PLAUR (gene 5329); assay: BSK_4H_uPAR: BioMAP Diversity Plus: 4H Assay for Urokinase-type plasminogen activator receptor (uPAR) Biomarker Activity (AID 2283030); settings: primary human endothelial cells (HUVEC); actives raise or lower the signal
# How it was run: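 Chemicals are dosed onto human vascular endothelial primary cells (umbilical vein). After 24 h, uPAR is read by ELISA. Gain or loss of signal is fitted relative to DMSO.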
# E-selectin (Homo sapiens), sequence (P16581 whole entry, looked up): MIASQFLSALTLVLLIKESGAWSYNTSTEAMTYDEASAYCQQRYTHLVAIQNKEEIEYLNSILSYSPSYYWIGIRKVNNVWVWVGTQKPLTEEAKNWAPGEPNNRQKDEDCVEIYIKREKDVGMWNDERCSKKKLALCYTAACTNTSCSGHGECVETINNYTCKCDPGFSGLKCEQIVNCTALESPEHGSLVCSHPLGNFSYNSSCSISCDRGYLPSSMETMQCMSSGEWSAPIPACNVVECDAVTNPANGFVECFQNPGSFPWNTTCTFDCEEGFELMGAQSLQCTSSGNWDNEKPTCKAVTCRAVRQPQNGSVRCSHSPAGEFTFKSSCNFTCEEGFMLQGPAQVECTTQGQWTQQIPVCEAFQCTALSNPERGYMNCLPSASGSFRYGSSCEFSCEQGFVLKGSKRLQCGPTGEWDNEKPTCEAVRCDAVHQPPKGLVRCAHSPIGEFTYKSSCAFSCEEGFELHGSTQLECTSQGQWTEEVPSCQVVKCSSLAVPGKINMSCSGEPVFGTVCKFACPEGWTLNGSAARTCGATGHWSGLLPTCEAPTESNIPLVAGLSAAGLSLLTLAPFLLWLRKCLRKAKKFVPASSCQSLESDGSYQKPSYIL
compound,measurement,setting,value
O=c1cc(-c2ccccc2)oc2cc(O)cc(O)c12,outcome,[1],inactive
same,outcome,[2],inactive
CC(C)c1ccc(C(C)C)cc1,outcome,[1],inactive
same,AC50,[3],36.1 µM (active)
same,AC50,[4],29.1 µM (active)
same,AC50,[5],36.8 µM (active)
same,AC50,[6],29.9 µM (active)
same,AC50,[7],34.6 µM (active)
same,outcome,[8],inactive
same,outcome,[9],inactive
same,outcome,[2],inactive
same,AC50,[10],30.5 µM (active)
same,outcome,[11],inactive
same,AC50,[12],37.8 µM (active)
same,AC50,[13],31 µM (active)
same,AC50,[14],30.7 µM (active)
same,outcome,[15],inactive
same,outcome,[16],inactive
same,AC50,[17],30.9 µM (active)
O=C(O)CCCCCCCCCCC(=O)O,outcome,[1],inactive
C=CC(=O)NCOCC(C)C,outcome,[2],inactive
COc1ccc(O)cc1,outcome,[1],inactive
same,outcome,[2],inactive
CCC(C(=O)NC(N)=O)c1ccccc1 (configuration not stated),outcome,[1],inactive
CCC(C)(O)CCC=C(C)C (configuration not stated),outcome,[2],inactive
OCCCCCO,outcome,[1],inactive
O=[N+]([O-])c1cc(C(F)(F)F)ccc1Cl,outcome,[3],inactive
same,outcome,[4],inactive
same,outcome,[5],inactive
same,outcome,[6],inactive
same,outcome,[7],inactive
same,outcome,[8],inactive
same,outcome,[9],inactive
same,outcome,[10],inactive
same,outcome,[11],inactive
same,outcome,[12],inactive
same,outcome,[13],inactive
same,outcome,[14],inactive
same,outcome,[16],inactive
same,outcome,[17],inactive
CC(C)c1cccc(O)c1,outcome,[1],inactive
same,outcome,[2],inactive
CCCCC(CC)COC(=O)/C=C\C(=O)OCC(CC)CCCC (configuration not stated),outcome,[3],inactive
same,outcome,[4],inactive
same,outcome,[5],inactive
same,outcome,[6],inactive
same,outcome,[7],inactive
same,outcome,[8],inactive
same,outcome,[9],inactive
same,outcome,[2],inactive
same,outcome,[10],inactive
same,outcome,[11],inactive
same,outcome,[12],inactive
same,outcome,[13],inactive
same,outcome,[14],inactive
same,outcome,[16],inactive
same,outcome,[17],inactive
c1ccc(CCCc2ccccn2)cc1,outcome,[2],inactive
CC(C)(C)c1n[nH]c(=S)n(N)c1=O,outcome,[2],inactive
O=C(O)COCCN1CCN(C(c2ccccc2)c2ccc(Cl)cc2)CC1 (configuration not stated),outcome,[1],inactive
same,outcome,[2],inactive
Cc1ccc(C=O)cc1,outcome,[1],inactive
